Reference: the supplement of paper PMC12067093, “Discovery and optimisation of a covalent ligand for TRIM25 and its application to targeted protein ubiquitination” (Chemical Science, 2025)
About 21,000 targets were measured; listed, in parts, are those with the largest changes and a random draw of the rest.

Compound: Cc1cc(ccc1-c1ccccc1)C(=O)N1CCCN(CC1)C(=O)CCl [compound 10]
Test: probe-labelled cysteine peptide fold change vs DMSO (competition) (log2 fold change); higher = less target engagement (more negative = stronger competition)
Conditions: THP-1, incubation time: 4 h
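Further: competitive profiling in live THP-1 cells: cysteine peptides tagged with an iodoacetamide desthiobiotin (IA-DTB) probe, intensity after compound treatment relative to DMSO-treated cells.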

UniProt Q8IWZ3, sequence (Q8IWZ3 whole entry, looked up): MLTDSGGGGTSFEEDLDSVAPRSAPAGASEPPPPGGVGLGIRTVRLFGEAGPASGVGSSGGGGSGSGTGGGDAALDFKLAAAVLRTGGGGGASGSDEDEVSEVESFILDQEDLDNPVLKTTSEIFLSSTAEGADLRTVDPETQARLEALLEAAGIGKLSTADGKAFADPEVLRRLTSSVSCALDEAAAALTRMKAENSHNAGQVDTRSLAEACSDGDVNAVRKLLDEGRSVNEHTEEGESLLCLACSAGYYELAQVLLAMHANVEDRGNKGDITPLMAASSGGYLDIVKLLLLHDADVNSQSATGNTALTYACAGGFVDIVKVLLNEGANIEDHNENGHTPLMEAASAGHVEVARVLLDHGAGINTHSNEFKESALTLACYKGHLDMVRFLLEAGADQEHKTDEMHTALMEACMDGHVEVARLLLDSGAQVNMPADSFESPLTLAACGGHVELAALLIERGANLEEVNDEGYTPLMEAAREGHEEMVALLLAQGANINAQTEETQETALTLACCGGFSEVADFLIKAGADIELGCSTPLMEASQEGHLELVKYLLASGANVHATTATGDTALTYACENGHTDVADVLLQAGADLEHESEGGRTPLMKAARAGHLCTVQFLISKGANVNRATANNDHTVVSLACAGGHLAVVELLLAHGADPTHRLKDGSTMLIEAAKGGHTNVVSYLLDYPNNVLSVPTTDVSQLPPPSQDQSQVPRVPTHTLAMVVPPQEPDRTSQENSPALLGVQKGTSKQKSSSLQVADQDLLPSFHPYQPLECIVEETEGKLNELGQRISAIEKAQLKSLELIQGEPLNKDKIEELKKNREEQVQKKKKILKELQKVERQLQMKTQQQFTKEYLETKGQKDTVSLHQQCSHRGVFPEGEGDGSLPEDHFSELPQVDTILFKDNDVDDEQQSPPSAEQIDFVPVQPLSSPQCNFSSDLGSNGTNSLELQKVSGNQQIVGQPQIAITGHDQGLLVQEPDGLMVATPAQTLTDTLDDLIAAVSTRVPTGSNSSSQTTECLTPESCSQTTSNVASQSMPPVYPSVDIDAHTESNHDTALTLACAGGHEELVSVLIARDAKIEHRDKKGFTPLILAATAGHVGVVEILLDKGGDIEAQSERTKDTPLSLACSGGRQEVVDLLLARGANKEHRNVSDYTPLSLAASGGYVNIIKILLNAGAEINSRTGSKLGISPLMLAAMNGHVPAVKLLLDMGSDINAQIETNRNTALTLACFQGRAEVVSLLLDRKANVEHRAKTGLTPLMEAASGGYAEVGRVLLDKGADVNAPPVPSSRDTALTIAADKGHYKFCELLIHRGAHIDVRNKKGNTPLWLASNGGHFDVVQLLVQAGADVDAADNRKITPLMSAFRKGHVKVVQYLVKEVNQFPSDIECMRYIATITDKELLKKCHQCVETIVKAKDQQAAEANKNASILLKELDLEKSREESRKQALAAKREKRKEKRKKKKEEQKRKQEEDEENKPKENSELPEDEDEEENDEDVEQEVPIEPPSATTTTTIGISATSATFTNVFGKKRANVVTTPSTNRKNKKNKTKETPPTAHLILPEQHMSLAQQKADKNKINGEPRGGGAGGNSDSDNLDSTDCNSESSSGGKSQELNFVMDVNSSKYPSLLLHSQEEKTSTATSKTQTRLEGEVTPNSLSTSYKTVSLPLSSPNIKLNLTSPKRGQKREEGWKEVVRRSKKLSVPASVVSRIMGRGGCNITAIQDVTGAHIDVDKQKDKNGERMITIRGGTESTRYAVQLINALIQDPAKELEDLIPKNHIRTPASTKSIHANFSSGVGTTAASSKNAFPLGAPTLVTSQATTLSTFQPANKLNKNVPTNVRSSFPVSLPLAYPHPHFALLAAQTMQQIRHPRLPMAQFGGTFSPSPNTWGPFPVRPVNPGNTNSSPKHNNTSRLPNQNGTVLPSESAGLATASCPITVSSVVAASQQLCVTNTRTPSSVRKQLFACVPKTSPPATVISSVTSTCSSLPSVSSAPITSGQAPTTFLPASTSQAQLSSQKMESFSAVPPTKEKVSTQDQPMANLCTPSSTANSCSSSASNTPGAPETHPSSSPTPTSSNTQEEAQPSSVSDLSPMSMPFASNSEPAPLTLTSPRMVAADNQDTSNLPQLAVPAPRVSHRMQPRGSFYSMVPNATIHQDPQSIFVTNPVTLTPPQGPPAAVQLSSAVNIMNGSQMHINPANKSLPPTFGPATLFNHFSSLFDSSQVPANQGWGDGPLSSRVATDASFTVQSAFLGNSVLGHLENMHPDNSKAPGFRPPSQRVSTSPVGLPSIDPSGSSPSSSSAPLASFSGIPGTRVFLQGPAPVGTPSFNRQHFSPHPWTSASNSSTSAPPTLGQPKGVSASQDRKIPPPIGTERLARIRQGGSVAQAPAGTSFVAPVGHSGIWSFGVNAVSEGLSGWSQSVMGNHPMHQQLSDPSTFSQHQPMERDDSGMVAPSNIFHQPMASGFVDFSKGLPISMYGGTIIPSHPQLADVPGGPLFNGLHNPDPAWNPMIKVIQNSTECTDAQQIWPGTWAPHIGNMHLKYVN
UniProt Q9ULJ7, sequence (Q9ULJ7 whole entry, looked up): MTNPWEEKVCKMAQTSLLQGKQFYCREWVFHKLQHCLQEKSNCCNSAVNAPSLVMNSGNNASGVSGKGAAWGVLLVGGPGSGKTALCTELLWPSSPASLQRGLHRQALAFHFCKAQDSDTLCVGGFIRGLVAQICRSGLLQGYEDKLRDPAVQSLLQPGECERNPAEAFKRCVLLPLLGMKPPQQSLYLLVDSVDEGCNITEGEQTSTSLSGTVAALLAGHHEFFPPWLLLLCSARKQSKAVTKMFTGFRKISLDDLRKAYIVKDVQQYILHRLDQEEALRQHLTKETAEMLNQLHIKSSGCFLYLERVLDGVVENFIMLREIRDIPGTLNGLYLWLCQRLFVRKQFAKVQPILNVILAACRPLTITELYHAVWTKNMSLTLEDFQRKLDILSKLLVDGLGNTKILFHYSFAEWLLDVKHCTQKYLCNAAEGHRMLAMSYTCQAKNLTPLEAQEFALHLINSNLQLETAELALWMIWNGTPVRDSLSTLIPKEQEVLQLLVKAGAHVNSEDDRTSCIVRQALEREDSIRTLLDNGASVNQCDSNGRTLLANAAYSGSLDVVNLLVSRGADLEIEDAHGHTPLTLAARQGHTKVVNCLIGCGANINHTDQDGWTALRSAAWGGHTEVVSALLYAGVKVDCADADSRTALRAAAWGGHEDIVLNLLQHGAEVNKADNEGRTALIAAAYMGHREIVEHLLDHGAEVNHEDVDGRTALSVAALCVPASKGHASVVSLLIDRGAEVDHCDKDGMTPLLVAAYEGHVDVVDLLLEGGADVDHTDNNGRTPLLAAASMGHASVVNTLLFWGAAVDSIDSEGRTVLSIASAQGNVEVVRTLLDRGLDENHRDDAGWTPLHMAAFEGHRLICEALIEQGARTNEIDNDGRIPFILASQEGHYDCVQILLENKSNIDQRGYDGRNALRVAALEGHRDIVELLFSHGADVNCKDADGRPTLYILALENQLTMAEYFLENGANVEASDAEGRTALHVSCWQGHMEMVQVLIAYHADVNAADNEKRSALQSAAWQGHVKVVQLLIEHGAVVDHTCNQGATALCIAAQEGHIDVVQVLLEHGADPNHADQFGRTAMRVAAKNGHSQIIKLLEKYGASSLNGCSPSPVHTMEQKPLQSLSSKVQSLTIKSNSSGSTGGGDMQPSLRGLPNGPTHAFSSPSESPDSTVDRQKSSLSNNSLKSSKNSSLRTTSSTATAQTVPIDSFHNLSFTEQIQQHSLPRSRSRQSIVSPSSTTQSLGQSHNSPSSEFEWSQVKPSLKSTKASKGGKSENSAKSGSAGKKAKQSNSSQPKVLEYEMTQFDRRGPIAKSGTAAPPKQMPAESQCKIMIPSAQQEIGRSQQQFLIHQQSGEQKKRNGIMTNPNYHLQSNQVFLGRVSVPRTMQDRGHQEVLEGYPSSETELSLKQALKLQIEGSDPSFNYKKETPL
UniProt Q9Y4W6, sequence (Q9Y4W6 whole entry, looked up): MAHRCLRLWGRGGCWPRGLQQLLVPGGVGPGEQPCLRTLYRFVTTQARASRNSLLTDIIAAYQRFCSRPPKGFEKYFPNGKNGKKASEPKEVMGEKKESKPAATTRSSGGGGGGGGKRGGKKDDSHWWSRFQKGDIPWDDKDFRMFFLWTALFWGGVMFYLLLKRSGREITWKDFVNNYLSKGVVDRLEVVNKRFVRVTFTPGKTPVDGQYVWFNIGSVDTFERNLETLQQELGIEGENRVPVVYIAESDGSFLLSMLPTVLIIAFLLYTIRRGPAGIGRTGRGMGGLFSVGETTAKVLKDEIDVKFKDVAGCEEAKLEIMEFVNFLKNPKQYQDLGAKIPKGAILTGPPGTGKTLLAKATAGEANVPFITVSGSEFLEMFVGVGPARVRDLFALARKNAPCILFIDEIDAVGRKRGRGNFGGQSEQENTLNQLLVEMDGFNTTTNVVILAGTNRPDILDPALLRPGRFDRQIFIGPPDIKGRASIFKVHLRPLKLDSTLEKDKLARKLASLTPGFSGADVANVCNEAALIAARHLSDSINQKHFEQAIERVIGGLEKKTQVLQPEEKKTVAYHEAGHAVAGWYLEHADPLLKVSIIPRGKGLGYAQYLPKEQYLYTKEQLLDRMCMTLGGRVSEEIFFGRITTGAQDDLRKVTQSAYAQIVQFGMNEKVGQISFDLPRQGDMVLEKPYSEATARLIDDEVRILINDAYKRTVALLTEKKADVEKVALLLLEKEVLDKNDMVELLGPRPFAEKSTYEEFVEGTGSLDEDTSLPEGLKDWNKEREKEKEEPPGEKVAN
UniProt P04075, sequence (P04075 whole entry, looked up): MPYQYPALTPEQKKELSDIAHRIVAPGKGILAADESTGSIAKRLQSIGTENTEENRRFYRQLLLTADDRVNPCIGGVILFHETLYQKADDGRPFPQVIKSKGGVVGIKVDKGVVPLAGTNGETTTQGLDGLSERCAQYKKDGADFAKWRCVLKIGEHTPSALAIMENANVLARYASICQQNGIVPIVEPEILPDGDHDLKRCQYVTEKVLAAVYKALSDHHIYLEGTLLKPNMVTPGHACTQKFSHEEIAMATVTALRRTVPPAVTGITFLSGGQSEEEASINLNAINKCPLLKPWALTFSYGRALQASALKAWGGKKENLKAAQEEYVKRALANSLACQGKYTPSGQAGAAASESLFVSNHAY

Target | probe-labelled cysteine peptide fold change (10 µM) | probe-labelled cysteine peptide fold change (50 µM)
ATIC_P31939_101_VVACNLYPFVK (UniProt P31939) | 0.119 | 0.0511
ATL2_Q8NHH9_293_HIHNCFSNLGCFLLPHPGLK (UniProt Q8NHH9) | -0.0463 | -0.137
AP1G1_O43747_392_ELLYFLDSCEPEFK (UniProt O43747) | 0.183 | 0.273
ARNT_P27540_269_CGSSSVDPVSVNR (UniProt P27540) | -0.375 | -0.756
ADNP2_Q6IQ32_220_CNANASSQDALMYHILTSDIHR (UniProt Q6IQ32) | 0.0714 | 0.0124
ANKRD50_Q9ULJ7_113_QALAFHFCK (UniProt Q9ULJ7) | 1.31 | 1.7
ACSL4_O60488_221_TALLDISCVK (UniProt O60488) | 0.177 | 0.0446
AP2B1_P63010_565_PLISEETDLIEPTLLDELICHIGSLASVYHKPPNAFVEGSHGIHR (UniProt P63010) | 0.119 | -0.142
ARHGAP45_Q92619_809_LCQAFENGK (UniProt Q92619) | 0.077 | 0.0355
ARFGEF1_Q9Y6D6_1729_QETSSLACGLR (UniProt Q9Y6D6) | -0.151 | 0.114
ADAM10_O14672_222_NTCQLYIQTDHLFFK (UniProt O14672) | 0.033 | 0.208
ATP6V1A_P38606_138_WDFTPCK (UniProt P38606) | -1.09 | -3.27
ATP6V0A1_Q93050_58_RCEEMDR (UniProt Q93050) | 0.102 | 0.183
ANAPC1_Q9H1A4_1074_LLQLCQR (UniProt Q9H1A4) | -0.0436 | 0.000425
AFG3L2_Q9Y4W6_313_DVAGCEEAKLEIMEFVNFLK (UniProt Q9Y4W6) | -0.324 | -0.391
ALDH9A1_P49189_355_VLCGGDIYVPEDPK (UniProt P49189) | -0.105 | 0.0431
ASCC3_Q8N3C0_366_KAGEDLEVSEGLMCFDPK (UniProt Q8N3C0) | -0.217 | -0.375
AIDA_Q96BJ3_69_IATCLELR (UniProt Q96BJ3) | -0.123 | -0.606
APBB1IP_Q7Z5R6_401_YLCCDDTR (UniProt Q7Z5R6) | -0.318 | -0.372
ATP2B1_P20020_547_TECALLGLLLDLKR (UniProt P20020) | -0.138 | -0.507

Target | probe-labelled cysteine peptide fold change (10 µM) | probe-labelled cysteine peptide fold change (50 µM)
AIG1_Q9NVV5_6_MALVPCQVLR (UniProt Q9NVV5) | -0.836 | -1.35
ATAD1_Q8NBU5_229_AQFMSLWDGLDTDHSCQVIVMGATNRPQDLDSAIMR (UniProt Q8NBU5) | 0.117 | 0.088
ALDOA_P04075_339_RALANSLACQGK (UniProt P04075) | -0.187 | -0.104
ATRX_P46100_1531_CPITTK (UniProt P46100) | -0.402 | -1.05
ACTR3_P61158_8+12_LPACVVDCGTGYTK (UniProt P61158) | -0.243 | -0.313
AIP_O00170_121+122_HCCGVAQMR (UniProt O00170) | -0.298 | -1.16
ANKHD1_Q8IWZ3_1716_GGCNITAIQDVTGAHIDVDK (UniProt Q8IWZ3) | 0.183 | 0.0508
ATOX1_O00244_41_VCIESEHSMDTLLATLKK (UniProt O00244) | 0.237 | -0.215
ALKBH5_Q6P6C2_100_LFSQDECAK (UniProt Q6P6C2) | -0.000108 | 0.012
ARHGEF6_Q15052_530_IVVHCNNNQDFQEWLEQLNR (UniProt Q15052) | 0.0109 | 0.158
ALKBH3_Q96Q83_201_CPIIASLSFGATR (UniProt Q96Q83) | 0.189 | -0.104
ADAR_P55265_851_CFNTLTNSFQPSLLGR (UniProt P55265) | -0.0671 | 0.166
ARHGAP25_P42331_448_CFLTSAFQGANSSK (UniProt P42331) | -0.526 | -1.52
ALDH1B1_P30837_169_TIPMDGQHFCFTR (UniProt P30837) | 0.00215 | -0.131
ATP6V1B2_P21281_425_DHADVSNQLYACYAIGK (UniProt P21281) | 0.162 | 0.207
ASPSCR1_Q9BZE9_224+225_GDLSRPEDADTSGPCCEHTQEK (UniProt Q9BZE9) | -0.786 | -1.37
AGL_P35573_486_ELICWGDSVK (UniProt P35573) | 0.0938 | 0.033
ANXA4_P09525_315_KVLLVLCGGDD (UniProt P09525) | -0.0611 | -0.661
AFTPH_Q6ULP2_659_IFEACFPSILVPDAEEEVTSLK (UniProt Q6ULP2) | 0.0219 | -0.0706
